# Compound activity deposited in PubChem BioAssay by National Center for Advancing Translational Sciences (NCATS).
# HCV inhibitor: blocks hepatitis C virus; Huh7.5.1 HCVcc-Cre infection, luciferase reporter, 44 h; Potency, µM (highest dose often 41.8 µM), for the others: at the top dose activity change, negative = inhibition, most hits filed as inhibitors; actives 3.4% (n = 340,000); further: potency means the concentration at half of the fitted maximal effect; on the % scale 0 is the no-effect control and ±100 the full control effect
#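 Compounds are dispensed onto cells plated 4 h earlier at 1,000 per well, with HCVcc-Cre virus (about 0.5 moi) added next. Following 44 h of culture, luminescent signal is measured for 15 sec after 15 min with substrate at room temperature.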
# Pf growth 96h: inhibits malaria parasite growth, 96 h; Potency, µM (series often up to 28.7 µM), without a hit: at the top dose activity change, negative = inhibition, most hits filed as inhibitors; actives 6.9% (n = 320,000); P. falciparum luciferase reporter growth, 96 h; AID 504834; further: potency means the concentration at half of the fitted maximal effect; on the % scale 0 is the no-effect control and ±100 the full control effect
#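 Erythrocytes infected with luciferase-expressing P. falciparum were dispensed at 2% hematocrit and 0.05% parasitemia (final), then incubated with compounds 96 hours at 37 C in 5% CO2. Luminescence after detection reagent addition reported growth.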
# Cycloheximide cs: counter-screen hit for Shiga toxin inhibitors, cycloheximide; cell reporter, cycloheximide protein synthesis inhibition counterscreen; max response, %; actives 12% (n = 300,000); AID 2314; in the data active means max response mostly above about 13%, no sharp cut-off; inactive means mostly below about 14%; further: read at 38.3 µM for the half of the compounds with a filed dose; 0% is about no effect
# Shiga toxin inh: inhibitors of Shiga toxin in Vero cells; Vero cells, Shiga toxin protein synthesis inhibition reporter; inhibition, % at 38.7 µM; actives 9.2% (n = 290,000); in the data active means inhibition mostly above about 28%, no sharp cut-off; inactive means mostly below about 43%; further: 0% is about no effect
# Pf growth 48h: P. falciparum growth inhibition at 48 hours (one generation); P. falciparum luciferase growth in erythrocytes, 48 h; Potency, µM (top dose mostly 28.7 µM), inactives show at the top dose activity change, negative = inhibition, usual class: inhibitors; actives 5.9% (n = 310,000); further: potency means the concentration at half of the fitted maximal effect; on the % scale 0 is the no-effect control and ±100 the full control effect
#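 In quantitative HTS format, infected erythrocytes bearing luciferase-reporter parasites were treated for a single generation at 37 C. Luminescence after adding detection reagent served as the growth measure.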
# HCMV inh: human cytomegalovirus inhibition; actives 4.5% (n = 410,000); activity change, negative = inhibition, % at 57.5 µM; AID 1259415; HFF cells, HCMV-luciferase reporter, 72 h; stronger effect = lower value; in the data active means activity change below about -60%; inconclusive means no clear call, values can overlap the other calls; inactive means above about -39%; further: on the % scale 0 is the no-effect control and ±100 the full control effect
#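 HFF cells seeded 16 h at 37C, treated with compounds, infected with luciferase-reporter HCMV at MOI 1 PFU/cell; luciferase read at 72 h post infection, normalized to buffer-only and Salinomycin controls.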
# * = called active by the depositor; i = inactive; u = inconclusive; x = no result given; + = active, no number; ! = not confirmed by another sample; [ ] = another dose, or the depositor's remark. Compounds with a hit are over-represented: about 21% of the library has one in this group of screens. Unless noted, the call rests on the fitted dose curve; in most records, active means well fitted inhibition curve with a large enough effect; inconclusive means small, poorly fitted or top-dose-only effect, or another doubt; inactive means no such curve, though single readings can be large or run the other way.
SMILES,HCV inhibitor,Pf growth 96h,Cycloheximide cs,Shiga toxin inh,Pf growth 48h,HCMV inh
O=C(/C=C/c1ccc(Cl)cc1)NC(=S)Nc1ccccc1C(=O)O,0%,8%,1,17,1%,-14
O=C(COc1coc(CN2CCN(c3ccc(F)cc3)CC2)cc1=O)Nc1ccccc1,u,-5%,x,x,u,-20
CCOc1ccc(NC(=O)c2ccc3nc(Cc4ccccc4)oc3c2)cc1,x,x,x,x,x,-16
CCCCNC(=O)c1cc(-c2ccc(F)cc2)on1,-5%,-34%,35*,52*,112%,152
O=C(Nc1cccc([N+](=O)[O-])c1)N1CCCc2ccccc21,3%,-13%,48*,74*,-22%,0
Cc1cc(C2=NNC(=NC3CC3)SC2)c(C)n1-c1ccccc1,u,u,-1,-6,u,-77*
COc1cc(-c2nc3ccccn3c2/N=C/c2ccc(F)cc2)ccc1O,-5%,u,16*,24,21%,-7
Cc1cccc(Cn2c(N(C)Cc3ccccc3)nc3c2c(=O)[nH]c(=O)n3C)c1,-15%,13µM*,-4,-3,12µM*,-7
COc1cccc(-c2csc(N3CCN(C(=O)C4CCCCC4)CC3)n2)c1,5%,22%,-3,2,-10%,-34
CSc1ccc(CCNc2ncnc3onc(C)c23)cc1,x,x,x,x,x,-65*
CC(C)Cn1c(SCC(=O)NCc2ccc(Cl)cc2)nnc1-c1cccc(S(=O)(=O)N2CCOCC2)c1,u,9.3µM*,1,-14,u,4
CCOC(=O)C(C)/C(C)=N/NC(N)=S (stereo unspecified),3%,4.7µM*,-2,20,1.3µM*,u
COc1ccc(-c2cc(-c3ccccc3)no2)cc1,-7%,199%,x,x,-3%,-39
Cc1ccc(C)c(NC(=O)CN(C)C(=O)CC2OC(=O)c3ccccc32)c1 (stereo unspecified),5%,x,x,x,x,19
CCSC1(SCC)N=C(N)C2(C#N)C(c3ccccc3)NC3=C(CCC3)C12C#N (stereo unspecified),2%,x,-3,-7,7%,-37
Cc1nc(C)c(-c2csc(Nc3ccc(S(N)(=O)=O)cc3)n2)s1,11µM*,27%,2,-7,21%,-18
COc1ccc(NC(=O)CN(C)C(=O)CCCc2c[nH]c3ccccc23)cc1,u,10µM*,x,x,u,-10
Cc1ccc(NC(=O)Nc2ccno2)cc1,9%,-3%,16,31,-23%,19
O=C(c1ccccc1)N1CCCC(C(=O)N2CCN(c3ccccc3)CC2)C1 (stereo unspecified),7%,11%,-1,18,-4%,0
CCOC(=O)c1cccn1C1C(=O)N(C)c2c(F)cccc21 (stereo unspecified),x,x,x,x,x,21
COc1ccc(NC(=O)Cn2cc(S(=O)(=O)N3CCC(C)CC3)c3ccccc3c2=O)cc1Cl,x,x,x,x,x,-9
COc1ccc(OC)c(Nc2ncnc3sccc23)c1,u,29%,15*,19,-20%,46
COc1ccc(Cn2nnnc2CN2CCOCC2)cc1,9%,13µM*,-2,4,-4%,30
CCCc1c(C(=O)Nc2cc(C)on2)cnn1-c1ccccc1,-8%,9.3µM*,-1,15,u,-29
Cc1ccc(NC(=O)Cc2nnc(SCC(=O)Nc3ccc(N4CCOCC4)cc3)n2C)cc1,-7%,-1%,-1,-9,15%,29
SMILES,HCV inhibitor,Pf growth 96h,Cycloheximide cs,Shiga toxin inh,Pf growth 48h,HCMV inh
O=Cc1coc([B-](F)(F)F)c1,x,x,x,x,x,35
C=CCNC(=S)NNC(=O)c1ccc(Br)cc1,3%,9%,7,-3,33%,-34
CC(=O)c1cccc(NC(=O)COc2cc3oc(=O)c(CC(C)O)c(C)c3cc2Cl)c1 (stereo unspecified),u,10µM*,-3,-6,u,u
CCCCCCCN1C(Nc2ccccc2)=NC[C@@H]1CC(C)C,u,u,-3,-9,u,-33
Cc1nnc(SCC(=O)Nc2ccccc2)c2ccccc12,-2%,16%,48*,46*,u,5
CCOc1ccc(-c2csc(NC(=O)C3CCCO3)n2)cc1 (stereo unspecified),-16%,x,42*,11*,55%,4
Cn1ccnc1SCCNC(=O)CCc1nnc(CCCCc2ccccc2)o1,3%,u,12,23*,-23%,52
Cc1cccc(NC(=O)CSCC(=O)N2CCN(Cc3ccc4c(c3)OCO4)CC2)c1,-1%,0%,x,x,-18%,-27
CCCSc1ccc(C(=O)Nc2ccc(Cl)cc2)cn1,-24%,24%,28*,43,8%,u
Cc1ccc(Nc2nccc(N(C)c3ccc4c(C)n(C)nc4c3)n2)cc1S(N)(=O)=O,x,x,x,x,x,-84*
Fc1ccccc1NC(=S)N1CCN(C/C=C/c2ccccc2)CC1,-16%,0.59µM*,-1,22,3%,-35
COc1ccc(OCCNc2cc(Cl)ccc2[N+](=O)[O-])cc1,u,0%,17*,1,-9%,-65*
CS(=O)(=O)c1nc(-c2ccc(F)cc2)cc(C(F)(F)F)n1,6.3µM*,10%,-5,24,-4%,-99*
CCn1c(SCC(=O)Nc2ccccc2)nnc1-c1ccc(S(=O)(=O)N2CCOCC2)cc1,-3%,u,-1,15,5.2µM*,-19
CC(=O)Nc1nonc1-c1nnc(SCC(=O)N(C)c2ccccc2)n1C,x,x,x,x,x,-9
Cc1ccc(CC(=O)Nc2nccs2)cc1C,10%,u,14,13,1%,-94*
COC(C[C@@H](O)C[C@@H](O)[C@@H](C)OCc1ccccc1)OC,3%,x,x,x,x,10
CCCCc1nn2c(=O)cc(COC(=O)c3ccc(NC(=O)CCc4ccccc4)cc3)nc2s1,x,x,x,x,x,19
COc1cc(/C=N/NC(=O)c2ccccc2)ccc1O,3%,31%,26*,60*,71%,2
COc1ccc([C@@H]2[C@@H]3C(=O)N(C(C)(C)C)C(=O)[C@@H]3[C@]3(Cc4ccccc4)C(=O)N(c4cccc(F)c4)C(=O)N23)cc1,1%,9.3µM*,x,x,u,-22
COCCn1c(=O)[nH]c2cc(C(=O)N3CCN(Cc4ccc5c(c4)OCO5)CC3)ccc2c1=O,7%,x,x,x,x,u
Cc1cc(N/N=C\c2ccccc2)nc(-c2ccccc2O)n1,u,0%,84*,83*,41%,-2
COCCNC(=O)CN(CCc1ccccc1)S(=O)(=O)c1ccc(Br)cc1,-14%,-13%,-3,x,-6%,15
Cc1cccc(C(C)C)c1NC(=O)COC(=O)CNS(=O)(=O)c1ccccc1,19%,22%,x,x,u,5
CCn1ccc2cc(S(=O)(=O)N3CCC(C(=O)NCc4cccc(Cl)c4)CC3)ccc21,x,x,x,x,x,2
Cc1cc(C)c2nc(-c3ccccc3)ccc2c1,x,x,x,x,x,-17
